Assay results from PubChem BioAssay (NCI).
This is part of a sample that, as a whole, favours compounds with a hit. Of some 83,000 tested, about 20% had one in any assay.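 Interpretation: 100, growth as untreated; towards 0, rising growth inhibition; 0, no net growth; 0 to -100, cell death. Compounds scoring below 10 were considered active.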 A number with no mark means an inactive call. Activity calls are given as the source filed them.

tested on: ACHN renal; test: NCI-60 one-dose screen, 48 h (100 = growth as untreated, 0 = no growth, -100 = all killed); conditions: 10 µM unless noted

Row | SMILES | growth
1 | COc1ccc(C2SCC(=O)N2NC(=O)c2ccc(NC(=O)c3ccccn3)cc2)cc1OC (centres undefined) | 99.2%
2 | O=C(O)c1cn(C2CC2)c2cc(N3CCN(S(=O)(=O)c4ccc(Cl)c(Cl)c4)CC3)c(F)cc2c1=O | 4.95% (active)
3 | COc1ccc(/C=C/C(=O)c2ccc(B(O)O)cc2)cc1O | 93.9%
4 | O=C(Nc1ccc(OCc2nnc(-c3ccc(Cl)cc3)o2)c(F)c1)Nc1ccc(Cl)c(Cl)c1 | 3.37% (active)
5 | COc1cc(/C=C2\C=C(c3ccc(F)cc3)N(Cc3ccccc3)C2=O)cc(OC)c1OC | 73.1%
6 | Cc1cc(C)c(NC(=O)c2sc3nc4c(cc3c2N)CN(Cc2ccccc2)CC4)c(C)c1 | 45.7%
7 | COc1cccc(-c2nc3sccn3c2-c2ccnc(NCCCNS(=O)(=O)c3ccccc3)n2)c1 | 40.2%
8 | COc1cc(NCCN=C(N)NC(N)=NC(C)C)c2ncccc2c1 | 94.1%
9 | Cc1ccc(Nc2ncnc3c2sc2ncccc23)cc1 | 99.3%
10 | COc1cccc(/C=C2\SC(N3CCN(c4ccccn4)CC3)=NC2=O)c1 | 104%
11 | CCOC(=O)C1=C(CSC(=S)N(C2CCCCC2)C2CCCCC2)N(C)C(=O)NC1c1ccccc1 (centres undefined) | 37.8%
12 | CC(C)C[C@H](NC(=O)[C@@H](Cc1ccccc1)n1ccc(Nc2ccccc2)cc1=O)B(O)O | 20.9%
13 | COc1cccc(-c2nc3sccn3c2-c2ccnc(NCCCNS(=O)(=O)c3ccc(F)cc3)n2)c1 | 21.8%
14 | O=S(=O)(NCCCNc1nccc(-c2c(-c3ccccc3)nc3sccn23)n1)c1ccc(F)cc1 | 26.6%
15 | Nc1c(C(=O)Nc2ccccc2)sc2nc3c(cc12)CCCCC3 | 30.3%
16 | CCNC(=O)CCCCC(=O)c1c(C)[nH]c(/C=C2\N=C(c3ccc[nH]3)C=C2OC)c1C | -3.69% (active)
17 | Cc1cc(Nc2nc(C(=O)Nc3ccccc3)nc3ccccc23)n[nH]1 | 39.9%
18 | CCCCCCCCCCCCCCCCC(Br)C(=O)O (centres undefined) | 96.6%
19 | COc1ccc(/C=C2\C(=O)N(C(=O)c3csc(NC(C)=O)n3)N=C2C)cc1 | 107%
20 | COc1ccc(-c2nc3sccn3c2-c2ccnc(NCCCNS(=O)(=O)c3ccc4ccccc4c3)n2)cc1 | 60%

Row | SMILES | growth
21 | CC[C@]1(O)C[C@@H]2CN(Cc3c([nH]c4ccccc34)[C@@](C(=O)OC)(c3cc4c(cc3OC)N(C)[C@H]3[C@@](O)(C(=O)OC)[C@H](OC(C)=O)[C@]5(CC)[C@@H]6C[C@@H]6CN6CC[C@]43[C@@H]65)C2)C1 | 47.8%
22 | CN=S(=O)(NC(=O)c1ccc(Cl)cc1Cl)c1ccc(Br)s1 (centres undefined) | 102%
23 | Cc1ccc(S(=O)(=O)NCCCNc2nccc(-c3c(-c4ccccc4)nc4sccn34)n2)cc1 | 37.7%
24 | COc1cc(OC)c(C(=O)/C=C/c2cccc(C#N)c2)c(OC)c1 | -33.9% (active)
25 | COc1ccc(C2CC(c3cccs3)=NN2c2ccc(S(=O)(=O)NC(=O)Nc3ccc(C)cc3)cc2)cc1 (centres undefined) | 96.6%
26 | O=S(=O)(NCCNc1nccc(-c2c(-c3ccccc3)nc3sccn23)n1)c1ccc(O)cc1 | 25.8%
27 | CNC(=O)Cc1nc(-c2cccc(NS(=O)(=O)c3c(F)cccc3F)c2F)c(-c2ccnc(Nc3ccccc3)n2)s1 | 10.7%
28 | O=c1[nH]c2ccccc2cc1-c1nnc(Cc2ccccc2)o1 | 65.9%
29 | CCCCCCC[C@@H](O)CC(=O)N[C@H](CCCCN)C(=O)N[C@H](Cc1c[nH]c2ccccc12)C(=O)NC(CCCCN)C(=O)N[C@H](CC(C)C)C(=O)N[C@H](Cc1ccccc1)C(=O)N[C@H](CCCCN)C(=O)N[C@H](CCCCN)C(=O)N[C@H](CC(C)C)C(=O)N1CCCC1C(=O)N[C@H](CCCCN)C(=O)N[C@H](Cc1ccccc1)C(=O)N[C@H](CC(C)C)C(=O)N[C@H](Cc1c[nH]cn1)C(=O)N[C@H](CC(C)C)C(=O)N[C@H](C)C(=O)N[C@H](CCCCN)C(=O)N[C@H](CCCCN)C(=O)N[C@H](Cc1ccccc1)C(=O)O (some centres undefined) | -50.9% (active)
30 | Oc1ccc(Cl)cc1-c1cc(-c2ccc(Cl)cc2)n[nH]1 | 52.8%
31 | CN1C(=O)[C@H]2c3c1cccc3[C@@]13NC(=O)O[C@H]1[C@H](CCC3(C)C)C2(C)C | 94.2%
32 | Cc1cccc(-n2c(C)nc3ccc(NC(=O)NCCCl)cc3c2=O)c1 | 111%
33 | COc1c(NC[C@H]2OC(O)[C@H](O)[C@@H](O)[C@@H]2O)c(=O)c1=O (some centres undefined) | 105%
34 | COc1ccc(-c2nnc(COc3ccc(NS(=O)(=O)c4ccc(OC)cc4)cc3F)o2)cc1 | 72.1%
35 | CCCOC(=O)C1(O)CCCC1 | 94%
36 | Nc1c(C(=O)Nc2ccccc2)sc2nc3c(cc12)CN(Cc1ccccc1)CC3 | 38.1%
37 | COc1cc(OC)cc(-c2n[nH]nc2-c2ccc3c(c2)OCO3)c1 | 42.7%
38 | Cc1ccc(Oc2nc3ccccc3cc2-c2nnc(Cn3c(COc4ccccc4)nc4ccccc43)o2)cc1 | 49.9%
39 | COc1cc(C(=O)/C=C/c2cc(C(=O)c3cc(OC)c(OC)c(OC)c3)ccc2OC)ccc1N | -88.5% (active)
